These results are taken from PubChem BioAssay (Tox21).

A short description of experiment [1]: qHTS assay to identify small molecule agonists of H2AX (AID 1224845; active = well fitted activation curve with a large enough effect in the signal ratio in the repeat runs, not every such curve was filed as active; the % refers to the signal ratio). The gist of the method: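 Wild-type CHO-K1 cells, plated overnight, exposed 3hr at 37C to 15 concentrations (0.76% DMSO final). Lysed, then HTRF anti-pH2AX (S139) cryptate and anti-H2AX-d2 antibodies, 24 hr room temperature; 665/620 nm emission read.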
The nature of experiment [2]: qHTS assay to identify small molecule agonists of the hypoxia (HIF-1) signaling pathway (AID 1224846; active = well fitted activation curve with a large enough effect in the signal ratio in the repeat runs, not every such curve was filed as active; the % refers to the signal ratio). A digest of the protocol:
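A low-serum medium (0.5% dialyzed FBS) holding 2,000 HRE-bla ME-180 cells per well is preincubated for 5 hrs, dosed with compounds by pintool, and kept a further 17 hrs at 37C, 5% CO2 before CCF4-AM FRET detection of beta-lactamase.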

Experiment [3] is described as follows: qHTS assay to identify small molecule agonists of H2AX - cell viability counter screen (AID 1224847; calls by dose curve; note: top concentration of the series differs between compounds; nearly all actives have a fitted effect of over 30% in size). A digest of the protocol: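 For this counter screen, overnight-attached CHO-K1 cells received test compounds (15 concentrations, 0.76% DMSO final); 3 hr later at 37C, CellTiter-Glo reagent was added and luminescence recorded after 30 min at room temperature.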

The nature of experiment [4]: qHTS assay to identify small molecule antagonists of the estrogen related receptor (ERR) signaling pathway from Tox21 library (AID 1224848). Note: nearly all actives have a fitted effect of over 50% in size. The gist of the method: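 Luminescent reporter read-out (ONE-Glo) from NTP's ERR cell line after 18 h treatment at 37 C with DMSO-dissolved Tox21 compounds; cells pre-plated 6 h beforehand at 2,000 per well.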
The nature of experiment [5]: qHTS assay to identify small molecule agonists of the estrogen related receptor (ERR) signaling pathway from Tox21 library (AID 1224849; calls by dose curve; note: nearly all actives have a fitted effect of over 15% in size). As to conditions: ERR reporter cell line, ONE-Glo luciferase, 18 h; at 92.4 µM (top of the series) unless noted. The gist of the method:
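Screening used an NTP-provided ERR luciferase cell line. Compounds in DMSO were added 6 h after seeding and left 18 h at 37 C before a 30 min ONE-Glo step and luminescence reading.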

The nature of experiment [6]: qHTS RealTime-Glo MT Cell Viability Assay in HepG2 cells - 24 hour (AID 1224867). Note: nearly all actives have a fitted effect of over 50% in size. The gist of the method: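 HepG2 cells (600/well) were dispensed with RealTime-Glo reagents, incubated 5 h at 37 °C, then treated with compounds in DMSO for up to 40 h. Nonlytic NanoLuc luminescence reflecting viable cells was read at each stated time point.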
Experiment [7] is described as follows: qHTS RealTime-Glo MT Cell Viability Assay in HEK293 cells - 32 hour (AID 1224868). Note: top concentration of the series differs between compounds; nearly all actives have a fitted effect of over 50% in size. A digest of the protocol: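 HEK293 cells seeded with NanoLuc/prosubstrate reagent, rested 5 h at 37 C, then dosed and kept at 37 C up to 40 h. Nonlytic real-time luminescence from viable cells read at 0, 8, 16, 24, 32 and 40 h.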
Experiment [8] in a line: A CellTox Green Cytotoxicity Assay to monitor cytotoxicity in HEK293 cells - 0 hour (AID 1224869). Note: nearly all actives have a fitted effect of over 50% in size. A digest of the protocol:
(§1)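 Fluorescence intensity, read at 0, 8, 16, 24, 32 and 40 h of compound treatment, reflected dye binding to DNA of dead HEK293 cells; compounds (23 nL, DMSO) were added 5 h after plating cells with reagent.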

Experiment [9] is described as follows: qHTS RealTime-Glo MT Cell Viability Assay in HepG2 cells - 40 hour (AID 1224870). Note: nearly all actives have a fitted effect of over 50% in size. The gist of the method:
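HepG2 cells (600/well) mixed with RealTime-Glo MT reagent, settled 5 h at 37 C/5% CO2 before compound addition. Nonlytic NanoLuc luminescence from viable-cell prosubstrate reduction read repeatedly during 40 h treatment at 37 C.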

The nature of experiment [10]: A CellTox Green Cytotoxicity Assay to monitor cytotoxicity in HEK293 cells - 40 hour (AID 1224871). Note: nearly all actives have a fitted effect of over 45% in size. The gist of the method: as §1

A number with no mark means an inactive call. Results filed as inconclusive are left out. Activity calls are given as the source filed them. Unless noted, calls come from the whole dose curve; as a rule, active = well fitted curve in the direction sought with a large enough effect in the repeat runs; inconclusive = weak or mixed curves; inactive = no such curve, though single readings can be large; an effect the other way counts as inactive or inconclusive.
% is set by controls: 0 for no effect and ±100 for the full control effect.

On to `CC1CCC(=O)O1` (configuration not stated), for which the Potency entry in [1], in experiment [3], in experiment [4], in experiment [6], in experiment [7] and in experiment [8] was “inactive” in each case. Besides, the Potency result in experiment [9] and in experiment [10] was “inactive” throughout. In [2], the outcome was inactive. Further, the activity change, positive = activation in [5] was -6.79%.
Regarding `CCNc1nc(NC(C)C)nc(OC)n1`, the Potency result in experiment [1], in experiment [3], in experiment [4], in experiment [6], in [7] and in experiment [8] was “inactive” each time. The Potency result in experiment [9] and in experiment [10] was “inactive” throughout. In addition, the result in experiment [2] was inactive. Besides, the activity change, positive = activation in experiment [5] was -0.534%.
As for `CC(=O)CCc1ccc2c(c1)OCO2`, the Potency result in experiment [1], in [3], in [4], in experiment [6], in experiment [7] and in [8] was “inactive” in each case. Besides, the Potency entry in experiment [9] and in experiment [10] was “inactive” in each case. Further, the compound was called inactive in experiment [2]. The activity change, positive = activation in experiment [5] is -0.0233%.
For `CCC(C)n1c(=O)[nH]c(C)c(Br)c1=O` (configuration not stated), the Potency result in experiment [1], in experiment [3], in experiment [4], in experiment [6], in experiment [7] and in experiment [8] was “inactive” each time. For the same compound, the Potency result in [9] and in experiment [10] was “inactive” throughout. For the same compound, the outcome in experiment [2] was inactive. In experiment [5], the activity change, positive = activation is -4.95%.
For the compound `CCCCN(CCCCO)N=O`, the Potency result in [1], in experiment [3], in experiment [4], in experiment [6], in experiment [7] and in experiment [8] was “inactive” each time. Further, the Potency result in [9] and in [10] was “inactive” in each case. The compound was called inactive in experiment [2]. The activity change, positive = activation in [5] was -8.16%.
For `CC(C)(C)NCC(O)c1cc(Cl)c(N)c(Cl)c1` (configuration not stated), the Potency entry in [1], in experiment [3], in experiment [4], in [6], in [7] and in experiment [8] was “inactive” in each case. The Potency result in experiment [9] and in experiment [10] was “inactive” throughout. Moreover, the result in [2] was inactive. In [5], the activity change, positive = activation is 6.3% [at 42.5 µM].
Take `CCS(=O)(=O)CCSP(=O)(OC)OC`: the Potency result in experiment [1], in experiment [3], in [4], in experiment [6], in experiment [7] and in experiment [8] was “inactive” each time. Besides, the Potency result in experiment [9] and in experiment [10] was “inactive” each time. Further, the compound was called inactive in [2]. In addition, the activity change, positive = activation in [5] is 13.8%.
On to `ClCCOCOCCCl`, for which the Potency result in experiment [1], in experiment [3], in [4], in [6], in experiment [7] and in experiment [8] was “inactive” throughout. Further, the Potency entry in experiment [9] and in experiment [10] was “inactive” each time. In addition, in experiment [2], the outcome was inactive. In [5], the activity change, positive = activation is -2.74%.
In the case of `CC1(C)COP(Oc2ccccc2)OC1`, the Potency entry in experiment [1], in experiment [3], in experiment [4], in [6], in experiment [7] and in experiment [8] was “inactive” in each case. Besides, the Potency result in experiment [9] and in experiment [10] was “inactive” each time. Also, in experiment [2], the compound was called inactive. In [5], the activity change, positive = activation was 6.55%.
As for `ClC(Br)Br`, the Potency entry in experiment [1], in experiment [3], in experiment [4], in [6], in [7] and in experiment [8] was “inactive” throughout. The Potency entry in experiment [9] is “inactive”. Moreover, the result in experiment [2] was inactive. Moreover, the activity change, positive = activation in experiment [5] was 1.41%.
With `COC(=O)c1ccccc1S(=O)(=O)NC(=O)N(C)c1nc(C)nc(OC)n1`, the Potency result in [1], in experiment [3], in experiment [4], in experiment [6], in experiment [7] and in experiment [9] was “inactive” throughout. The compound was classed as inactive in experiment [2]. Moreover, the activity change, positive = activation in experiment [5] is 6.39%.
`CC1=C(C(=O)O)N2C(=O)[C@@H](N)[C@H]2SC1`: the activation (H2AX phosphorylation) in experiment [1] is -1.16% [at 31.6 µM]. Besides, in experiment [2], the activation is -0.576% [at 15.8 µM]. Moreover, the activity change, negative = cytotoxicity in experiment [3] was -3.1% [at 31.6 µM]; in [6], 0.806% [at 15.8 µM]. In [4], the activity, negative = inhibition is 6% [at 19 µM]. For the same compound, the activity change, positive = activation in [5] was 3.36% [at 19 µM]. The activity change, negative = cytotoxic in [7] is 1.51% [at 15.8 µM]; in experiment [9], 1.44% [at 15.8 µM]. In [8], the cytotoxicity is -3.35% [at 15.8 µM]. Besides, the cytotoxicity increase in experiment [10] was -14.9% [at 15.8 µM].
For `N#CCBr`, the Potency result in [1], in experiment [3], in experiment [4], in experiment [6], in experiment [7] and in experiment [8] was “inactive” each time. For the same compound, in experiment [9], the Potency result was “inactive”. In experiment [2], the outcome was inactive. Moreover, the activity change, positive = activation in experiment [5] is 0.914%.
Turning to `CNC(=O)N(C)c1nc2ccccc2s1`, the Potency entry in experiment [1], in experiment [3], in [4], in experiment [6], in experiment [7] and in experiment [8] was “inactive” throughout. Further, the Potency result in experiment [9] and in experiment [10] was “inactive” throughout. For the same compound, the compound was called inactive in [2]. In addition, the activity change, positive = activation in experiment [5] is 89.8% (active).
`CC1CCCCC1NC(=O)Nc1ccccc1` (configuration not stated): the Potency entry in [1], in experiment [3], in experiment [4], in [6], in experiment [8] and in experiment [9] was “inactive” in each case. The Potency result in experiment [10] was “inactive”. Also, in experiment [2], the outcome was inactive. In [5], the activity change, positive = activation is 4.71%.
With `CCCCc1c(C)nc(NCC)[nH]c1=O`, the Potency result in experiment [1], in experiment [3], in experiment [4], in experiment [6], in [9] and in experiment [10] was “inactive” in each case. Further, the outcome in [2] was inactive. In addition, in [5], the activity change, positive = activation is 5.33%.
Take `Cc1ncc2n1-c1ccc(Cl)cc1C(c1ccccc1F)=NC2`: the Potency result in experiment [1], in experiment [3], in experiment [4], in experiment [6], in [9] and in [10] was “inactive” each time. Besides, the outcome in experiment [2] was inactive. Besides, in experiment [5], the activity change, positive = activation is 12.1% [at 42.5 µM].
With `CNC(=O)Oc1ccc(N(C)C)c(C)c1`, the Potency result in experiment [1], in [3], in experiment [4], in experiment [6], in experiment [7] and in experiment [8] was “inactive” throughout. Also, the Potency result in experiment [9] and in [10] was “inactive” in each case. Besides, in experiment [2], the result was inactive.
Take `O=C1CN=C(c2ccccc2)c2cc([N+](=O)[O-])ccc2N1`: the Potency result in [1], in [3], in experiment [4], in experiment [6], in [7] and in experiment [8] was “inactive” each time. For the same compound, the Potency entry in experiment [9] and in experiment [10] was “inactive” throughout. In addition, in [2], the result was inactive.
In the case of `CCCCCCBr`, the Potency entry in experiment [1], in experiment [3], in experiment [4], in [6], in [7] and in experiment [9] was “inactive” in each case. In [10], the Potency result is “inactive”. Moreover, the result in experiment [2] was inactive. The activity change, positive = activation in [5] was 0.352%.
As to `CN/C(=N\[N+](=O)[O-])NCC1CCOC1` (configuration not stated), the Potency result in experiment [1], in [3], in experiment [6], in experiment [7], in experiment [8] and in experiment [9] was “inactive” in each case. For the same compound, the compound was classed as inactive in experiment [2].
As for `ClCCCN1CCN(c2cccc(Cl)c2)CC1`, the Potency entry in experiment [1], in experiment [3], in experiment [4], in experiment [7], in [8] and in experiment [9] was “inactive” in each case. Besides, in experiment [2], the call was inactive. The activity change, positive = activation in experiment [5] is -4.21% [at 42.5 µM].
Turning to `NC(=S)C(N)=S`, the Potency result in experiment [1], in experiment [3], in experiment [6], in experiment [7], in experiment [8] and in experiment [9] was “inactive” in each case. Moreover, in experiment [10], the Potency result was “inactive”. In addition, the call in experiment [2] was inactive. Also, the activity change, positive = activation in experiment [5] is -20.6%.
Regarding `[O]=[Cd]`, the Potency entry in experiment [1], in [3], in experiment [7], in [8], in experiment [9] and in [10] was “inactive” each time. Also, the result in [2] was inactive. Also, the activity change, positive = activation in experiment [5] is -14%.
As to `COC(C)(C)C`, the Potency entry in [1], in [3], in [6], in experiment [7], in [8] and in [9] was “inactive” throughout. Besides, the compound was called inactive in experiment [2].
